Activity calls are given as the source filed them.
Key:
[1] = E. coli DRC41 culture turbidity changes, primary screen, E. coli filamentation inducer project, strain DRC41, OD650, 48 h (AID 1152);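 also: E. coli MC1000 strain DRC41 lacking acrAB efflux pump and sulA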; details: E. coli DRC41 (acrAB sulA), higher = more signal, called active from +8 up or from −8 down
[2] = small-molecule binders of probe aLefty1, primary screen, biochemical, small-molecule microarray, 635/667 nm fluorescence (AID 1153); details: higher = more signal;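 also: score merges spot fluorescence with signal-to-noise ratio from the scanned slide images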
[3] = PSAC antagonists in infected red cells, primary screen, cell-based, P. falciparum Indochina, OD700, 1 h (AID 1154); details: P. falciparum Indochina infected RBC osmotic lysis, higher = more signal, called active from +8 up or from −8 down
[4] = PSAC antagonists in infected red cells, primary screen, cell-based, P. falciparum Indochina, OD700, 2 h (AID 1155);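 also: lysis reports solute entry through the parasite surface anion channel PSAC; channel blockers reduce lysis of infected cells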; details: P. falciparum Indochina infected erythrocytes, osmotic lysis OD700; higher = more signal, called active from +8 up or from −8 down
[5] = osmotic lysis modulators in infected erythrocytes, primary screen, PSAC antagonist project, cell-based, P. falciparum Indochina, OD700, 3 h (AID 1156); details: higher = more signal, called active from +8 up or from −8 down
[6] = PSAC antagonists in infected red cells, primary screen, cell-based, P. falciparum Indochina, OD700, 18 h (AID 1157); details: P. falciparum Indochina infected erythrocytes, osmotic lysis OD700, 18 h; higher = more signal, called active from +8 up or from −8 down
[7] = modulators of S6 phosphorylation in cells, primary screen, cell-based, A549, cytoblot, luminescence, serum-stimulated (AID 1158); details: A549 phospho-S6 cytoblot, 5 h, higher = more signal;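 also: serum-stimulated A549 lung adenocarcinoma cells; signal is phosphorylated S6 detected by cytoblot immunostaining with HRP secondary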
[8] = target: NADPH oxidase 2 (Homo sapiens) (UniProt P04839); experiment: NOX2-dependent H2O2 signal modulators, primary screen, NOX inhibitor project, cell-based, HEK293-NOX2, PMA-stimulated, Amplex Red fluorescence (AID 1159); details: 45 min, higher = more signal, called active from +8 up or from −8 down; also: test concentration not given here
[9] = target: NADPH oxidase 4 (Homo sapiens) (UniProt Q9NPH5); experiment: NOX4-dependent H2O2 signal modulators, primary screen, NOX inhibitor project, cell-based, HEK293-NOX4, tetracycline-induced, Amplex Red fluorescence (AID 1160); details: 45 min, higher = more signal, called active from +8 up or from −8 down
[10] = target: NADPH oxidase 5 (Homo sapiens) (UniProt Q96PH1); experiment: NOX5-dependent H2O2 signal modulators, primary screen, NOX inhibitor project, cell-based, HEK293-NOX5, Amplex Red fluorescence (AID 1161); details: HEK293-NOX5, ionomycin, 45 min, higher = more signal
NADPH oxidase 5 (Homo sapiens), sequence (Q96PH1 whole entry, looked up): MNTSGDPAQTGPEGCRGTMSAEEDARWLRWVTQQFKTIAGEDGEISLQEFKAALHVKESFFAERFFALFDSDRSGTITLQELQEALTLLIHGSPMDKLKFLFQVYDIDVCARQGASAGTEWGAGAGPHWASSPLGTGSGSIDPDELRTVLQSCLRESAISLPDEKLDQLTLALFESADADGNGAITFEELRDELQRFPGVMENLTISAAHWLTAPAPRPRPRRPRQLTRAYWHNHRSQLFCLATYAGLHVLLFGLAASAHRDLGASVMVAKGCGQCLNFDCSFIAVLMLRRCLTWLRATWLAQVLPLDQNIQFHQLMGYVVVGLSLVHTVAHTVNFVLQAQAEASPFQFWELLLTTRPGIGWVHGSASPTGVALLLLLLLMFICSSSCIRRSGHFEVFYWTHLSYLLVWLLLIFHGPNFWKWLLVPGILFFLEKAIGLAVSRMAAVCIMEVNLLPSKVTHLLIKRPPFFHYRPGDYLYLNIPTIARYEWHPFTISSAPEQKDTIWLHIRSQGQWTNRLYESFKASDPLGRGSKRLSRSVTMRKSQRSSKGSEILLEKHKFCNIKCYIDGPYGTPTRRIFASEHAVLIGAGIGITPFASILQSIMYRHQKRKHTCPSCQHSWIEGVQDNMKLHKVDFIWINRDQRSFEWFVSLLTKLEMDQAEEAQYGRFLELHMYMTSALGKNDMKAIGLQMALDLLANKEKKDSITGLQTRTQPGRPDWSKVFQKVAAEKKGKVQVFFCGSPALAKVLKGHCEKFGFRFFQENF

NADPH oxidase 2 (Homo sapiens), sequence (P04839 whole entry, looked up): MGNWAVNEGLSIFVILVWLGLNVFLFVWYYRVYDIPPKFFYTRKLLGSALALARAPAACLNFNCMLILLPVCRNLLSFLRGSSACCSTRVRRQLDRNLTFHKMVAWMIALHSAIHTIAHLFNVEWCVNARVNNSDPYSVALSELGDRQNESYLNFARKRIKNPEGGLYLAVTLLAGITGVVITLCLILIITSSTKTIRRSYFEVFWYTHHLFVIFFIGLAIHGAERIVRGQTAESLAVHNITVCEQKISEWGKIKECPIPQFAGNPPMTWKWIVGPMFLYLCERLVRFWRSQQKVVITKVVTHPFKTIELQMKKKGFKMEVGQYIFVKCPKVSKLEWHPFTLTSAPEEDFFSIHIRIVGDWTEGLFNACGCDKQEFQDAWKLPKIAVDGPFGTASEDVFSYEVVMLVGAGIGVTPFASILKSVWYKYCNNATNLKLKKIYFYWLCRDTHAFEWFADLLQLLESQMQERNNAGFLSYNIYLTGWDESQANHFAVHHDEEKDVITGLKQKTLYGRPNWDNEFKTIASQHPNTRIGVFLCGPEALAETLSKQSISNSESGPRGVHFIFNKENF
NADPH oxidase 4 (Homo sapiens), sequence (Q9NPH5 whole entry, looked up): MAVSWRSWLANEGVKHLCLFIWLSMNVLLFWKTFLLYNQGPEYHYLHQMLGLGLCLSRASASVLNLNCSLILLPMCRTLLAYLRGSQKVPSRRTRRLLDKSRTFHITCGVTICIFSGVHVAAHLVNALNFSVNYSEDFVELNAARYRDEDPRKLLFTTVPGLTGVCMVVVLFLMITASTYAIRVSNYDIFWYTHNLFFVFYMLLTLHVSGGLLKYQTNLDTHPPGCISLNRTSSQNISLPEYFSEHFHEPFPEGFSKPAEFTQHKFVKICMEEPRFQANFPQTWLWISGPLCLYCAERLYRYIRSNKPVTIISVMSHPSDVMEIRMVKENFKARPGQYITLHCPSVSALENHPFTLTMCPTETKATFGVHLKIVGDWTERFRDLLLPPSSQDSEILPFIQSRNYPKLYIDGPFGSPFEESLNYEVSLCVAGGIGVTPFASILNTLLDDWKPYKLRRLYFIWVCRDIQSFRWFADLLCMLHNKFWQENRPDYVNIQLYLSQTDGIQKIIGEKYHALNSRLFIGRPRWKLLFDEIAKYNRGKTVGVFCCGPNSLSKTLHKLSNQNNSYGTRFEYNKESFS

SMILES | z-score [1] | composite z-score [2] | z-score [3] | z-score [4] | z-score [5] | z-score [6] | z-score [7] | z-score [8] | z-score [9] | z-score [10]
CO[C@H]1O[C@H](CO)[C@@H](OC(=O)Nc2ccc3c(c2)OCO3)[C@H](OC(=O)Nc2ccc3c(c2)OCO3)[C@H]1OC(=O)Nc1ccc2c(c1)OCO2 | 0.164 (inactive) | 0.457 | 6.86 (inactive) | 1.04 (inactive) | 0.608 (inactive) | 0.519 (inactive) | -0.489 | -1.44 (inactive) | -0.847 (inactive) | -1.69
O=C1O[C@H](c2ccccc2)[C@H](c2ccccc2)N2[C@H]1[C@@H](C(=O)N1CCCCCCC1)[C@]1(C(=O)Nc3ccc(C#CC4=CCCCC4)cc31)[C@H]2c1ccc(O)cc1 | -0.306 (inactive) | 3.07 | 0.123 (inactive) | -0.131 (inactive) | 0.0311 (inactive) | 0.482 (inactive) | -0.0408 | 0.855 (inactive) | 0.494 (inactive) | 0.322
C=C[C@H](C)[C@H](OC(=O)Nc1ccc(OC)cc1)c1ccc(O)c2ccccc12 | -0.222 (inactive) | 0.0313 | 1.71 (inactive) | 0.435 (inactive) | -0.554 (inactive) | -0.187 (inactive) | 0.486 | -5.39 (inactive) | -1.77 (inactive) | -0.256
CCOC(=O)C1=CC[C@@H](c2cccc(Cl)c2)N(S(=O)(=O)c2ccc(C)cc2)[C@H]1c1ccc(C#N)cc1 | -1.41 (inactive) | 0.514 | 1.53 (inactive) | 1.34 (inactive) | 0.0178 (inactive) | 0.729 (inactive) | -0.438 | 0.827 (inactive) | 1.2 (inactive) | 0.639
COCCCNC(=O)[C@]1(Cc2ccccc2N=[N+]=[N-])N=C(c2ccc(OCCCO)cc2)O[C@@H]1c1ccccc1CN=[N+]=[N-] | 0.871 (inactive) | 0.766 | 28.1 (active) | 21.2 (active) | 3.17 (inactive) | 2.71 (inactive) | 1.97 | -0.888 (inactive) | 0.4 (inactive) | -0.209
CN(C)CCCCCCNC(=O)[C@@H]1C[C@@H]2C(=O)NCC(=O)N2[C@@H]1c1cccc(OCCO)c1 | 0.492 (inactive) | 0.169 | 2.11 (inactive) | 0.109 (inactive) | 2.28 (inactive) | 0.253 (inactive) | 0.0964 | 0.438 (inactive) | 0.611 (inactive) | 0.6
Cc1ccc(S[C@]2(C(=O)NCC(C)C)CC(=O)N(Cc3ccccc3)[C@@H]2c2ccc(CO)cc2)cc1 | -0.747 (inactive) | 0.171 | 2.36 (inactive) | 0.522 (inactive) | -0.111 (inactive) | 0.451 (inactive) | 0.138 | -0.336 (inactive) | 0.361 (inactive) | 0.499
CC[C@@H]1C=C(C(=O)O)[C@H](c2ccc(C(C)C)cc2)N1S(=O)(=O)c1ccc(C)cc1 | -0.646 (inactive) | 1.36 | 0.998 (inactive) | 0.845 (inactive) | 0.105 (inactive) | 0.709 (inactive) | -0.334 | 0.685 (inactive) | -0.418 (inactive) | -0.0711
Cc1ccc(S[C@]2(C(=O)NCCCN(C)C)CC(=O)N(Cc3ccccc3)[C@@H]2c2ccc(CO)cc2)cc1 | 0.239 (inactive) | 0.136 | 2.24 (inactive) | 0.077 (inactive) | 1.5 (inactive) | 0.013 (inactive) | 0.161 | -3.38 (inactive) | 0.6 (inactive) | 1.89
O=C1O[C@@H](c2ccccc2)[C@@H](c2ccccc2)N2[C@@H](c3ccc(O)cc3)[C@]3(C(=O)Nc4ccccc43)[C@@H](C(=O)N3CCCCCCC3)[C@H]12 | -0.779 (inactive) | 2.88 | 0.571 (inactive) | -0.0476 (inactive) | -1.25 (inactive) | 0.516 (inactive) | -0.274 | 0.915 (inactive) | 0.522 (inactive) | 1.57
COC(=O)[C@@]1(Cc2ccc(F)cc2)[C@H]2c3cc(C(=O)N4CCCC4)n(Cc4ccc(Cl)c(C(F)(F)F)c4)c3C[C@H]2CN1C(=O)c1ccccc1 | -1.31 (inactive) | 1.99 | 3.16 (inactive) | 0.895 (inactive) | 0.923 (inactive) | 1.21 (inactive) | -0.256 | 0.71 (inactive) | 0.705 (inactive) | 1.31

Reference: PubChem BioAssay
